# According to publication PMC12820563, “FoxP3 forms a head-to-head dimer in vivo and stabilizes its multimerization on adjacent microsatellites”:
# Over roughly 16,000 sequences, “rpm ratio (pull-down/input)” has its median near 0.5; the highest 2% begin near 5.5. What follows is part of a selection rich in the highest values, with near analogues and random picks from the rest.
# Target: T1, MBP-FoxP3dN (Mus musculus, UniProt Q99JB6 188-423)
# T1 sequence: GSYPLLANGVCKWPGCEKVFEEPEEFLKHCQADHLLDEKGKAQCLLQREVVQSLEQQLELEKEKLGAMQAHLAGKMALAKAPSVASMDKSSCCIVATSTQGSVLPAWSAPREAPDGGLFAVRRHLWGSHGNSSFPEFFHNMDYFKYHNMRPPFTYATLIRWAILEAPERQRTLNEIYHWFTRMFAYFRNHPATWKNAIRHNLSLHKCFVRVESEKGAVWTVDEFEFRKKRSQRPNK
# Test: PD-seq (MBP pull-down with sequencing); 20 mM Tris-HCl pH 7.5, 100 mM NaCl, 1.5 mM MgCl2, 0.4 uM protein, 0.1 uM dsDNA library, 30 min, room temperature, amylose pull-down; high values mean tight binding
# Settings: protein: recombinant; tags: His6-MBP; chain copies: 2; dsDNA, one strand shown
# Procedure, shortened: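 E. coli-expressed mouse FoxP3 or FoxP1 fragment, N-terminus removed and tagged with His6-MBP, was used at 0.4 µM against 0.1 µM of a Klenow-filled degenerate double-stranded DNA library. After 30 min at room temperature in Tris pH 7.5 buffer with NaCl and MgCl2, complexes were pulled down on amylose resin and washed three times. Binding is pull-down over input reads-per-million enrichment from pooled replicates of the proteinase K-released, PCR-barcoded, Illumina-sequenced DNA.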
row,Sequence,binding signal
1,GATGATTGTTCTCCCAGCTGATGAATTAGTTACATCGAGTAAACAAATTTTCCTAATCTTTCTGTTCAAGCGCCATCTAC,0.891 RPM ratio (pull-down/input)
2,GATGATTGTTCTCCCAGCTGATGAATTCTTGGGATCGAGTAAACAAATTTTCCTAATCTTTCTGTTCAAGCGCCATCTAC,0.227 RPM ratio (pull-down/input)
3,GATGATTGTTCTCCCAGCTGATGAATTGCATTATTCGAGTAAACAAATTTTCCTAATCTTTCTGTTCAAGCGCCATCTAC,3.3 RPM ratio (pull-down/input)
4,GATGATTGTTCTCCCAGCTGATGAATTTCTATTGTCGAGTAAACAAATTTTCCTAATCTTTCTGTTCAAGCGCCATCTAC,0.631 RPM ratio (pull-down/input)
5,GATGATTGTTCTCCCAGCTGATGAATTCTCCCATTCGAGTAAACAAATTTTCCTAATCTTTCTGTTCAAGCGCCATCTAC,0.243 RPM ratio (pull-down/input)
6,GATGATTGTTCTCCCAGCTGATGAATTTTGTGCTTCGAGTAAACAAATTTTCCTAATCTTTCTGTTCAAGCGCCATCTAC,1.87 RPM ratio (pull-down/input)
7,GATGATTGTTCTCCCAGCTGATGAATTCATGAAATCGAGTAAACAAATTTTCCTAATCTTTCTGTTCAAGCGCCATCTAC,0.289 RPM ratio (pull-down/input)
8,GATGATTGTTCTCCCAGCTGATGAATTACTGGGGTCGAGTAAACAAATTTTCCTAATCTTTCTGTTCAAGCGCCATCTAC,0.231 RPM ratio (pull-down/input)
9,GATGATTGTTCTCCCAGCTGATGAATTAGTTGTTTCGAGTAAACAAATTTTCCTAATCTTTCTGTTCAAGCGCCATCTAC,6.61 RPM ratio (pull-down/input)
10,GATGATTGTTCTCCCAGCTGATGAATTGCCCTCCTCGAGTAAACAAATTTTCCTAATCTTTCTGTTCAAGCGCCATCTAC,0.471 RPM ratio (pull-down/input)
11,GATGATTGTTCTCCCAGCTGATGAATTGTTTGCATCGAGTAAACAAATTTTCCTAATCTTTCTGTTCAAGCGCCATCTAC,6.03 RPM ratio (pull-down/input)
12,GATGATTGTTCTCCCAGCTGATGAATTAAAGAATTCGAGTAAACAAATTTTCCTAATCTTTCTGTTCAAGCGCCATCTAC,0.677 RPM ratio (pull-down/input)
13,GATGATTGTTCTCCCAGCTGATGAATTGCGCAATTCGAGTAAACAAATTTTCCTAATCTTTCTGTTCAAGCGCCATCTAC,5.72 RPM ratio (pull-down/input)
14,GATGATTGTTCTCCCAGCTGATGAATTCTCTCCATCGAGTAAACAAATTTTCCTAATCTTTCTGTTCAAGCGCCATCTAC,0.223 RPM ratio (pull-down/input)
15,GATGATTGTTCTCCCAGCTGATGAATTTCTTGTGTCGAGTAAACAAATTTTCCTAATCTTTCTGTTCAAGCGCCATCTAC,1.59 RPM ratio (pull-down/input)
16,GATGATTGTTCTCCCAGCTGATGAATTAATGAATTCGAGTAAACAAATTTTCCTAATCTTTCTGTTCAAGCGCCATCTAC,0.682 RPM ratio (pull-down/input)
17,GATGATTGTTCTCCCAGCTGATGAATTGGTGAATTCGAGTAAACAAATTTTCCTAATCTTTCTGTTCAAGCGCCATCTAC,0.867 RPM ratio (pull-down/input)
18,GATGATTGTTCTCCCAGCTGATGAATTTTTTTACTCGAGTAAACAAATTTTCCTAATCTTTCTGTTCAAGCGCCATCTAC,0.35 RPM ratio (pull-down/input)
19,GATGATTGTTCTCCCAGCTGATGAATTGTGATGATCGAGTAAACAAATTTTCCTAATCTTTCTGTTCAAGCGCCATCTAC,2.48 RPM ratio (pull-down/input)
20,GATGATTGTTCTCCCAGCTGATGAATTCTGCTGTTCGAGTAAACAAATTTTCCTAATCTTTCTGTTCAAGCGCCATCTAC,3.41 RPM ratio (pull-down/input)

row,Sequence,binding signal
1,GATGATTGTTCTCCCAGCTGATGAATTGATTCAGTCGAGTAAACAAATTTTCCTAATCTTTCTGTTCAAGCGCCATCTAC,0.28 RPM ratio (pull-down/input)
2,GATGATTGTTCTCCCAGCTGATGAATTCGCCTCCTCGAGTAAACAAATTTTCCTAATCTTTCTGTTCAAGCGCCATCTAC,2.15 RPM ratio (pull-down/input)
3,GATGATTGTTCTCCCAGCTGATGAATTGGTGTTGTCGAGTAAACAAATTTTCCTAATCTTTCTGTTCAAGCGCCATCTAC,3.18 RPM ratio (pull-down/input)
4,GATGATTGTTCTCCCAGCTGATGAATTTCTGTGATCGAGTAAACAAATTTTCCTAATCTTTCTGTTCAAGCGCCATCTAC,0.408 RPM ratio (pull-down/input)
5,GATGATTGTTCTCCCAGCTGATGAATTATGCATGTCGAGTAAACAAATTTTCCTAATCTTTCTGTTCAAGCGCCATCTAC,6.46 RPM ratio (pull-down/input)
6,GATGATTGTTCTCCCAGCTGATGAATTTCAACTGTCGAGTAAACAAATTTTCCTAATCTTTCTGTTCAAGCGCCATCTAC,0.377 RPM ratio (pull-down/input)
7,GATGATTGTTCTCCCAGCTGATGAATTGAGACACTCGAGTAAACAAATTTTCCTAATCTTTCTGTTCAAGCGCCATCTAC,1.41 RPM ratio (pull-down/input)
8,GATGATTGTTCTCCCAGCTGATGAATTTAAACATTCGAGTAAACAAATTTTCCTAATCTTTCTGTTCAAGCGCCATCTAC,0.704 RPM ratio (pull-down/input)
9,GATGATTGTTCTCCCAGCTGATGAATTTGTGCGCTCGAGTAAACAAATTTTCCTAATCTTTCTGTTCAAGCGCCATCTAC,1.87 RPM ratio (pull-down/input)
10,GATGATTGTTCTCCCAGCTGATGAATTGGCGGCCTCGAGTAAACAAATTTTCCTAATCTTTCTGTTCAAGCGCCATCTAC,0.449 RPM ratio (pull-down/input)
11,GATGATTGTTCTCCCAGCTGATGAATTTTGCACGTCGAGTAAACAAATTTTCCTAATCTTTCTGTTCAAGCGCCATCTAC,3.32 RPM ratio (pull-down/input)
12,GATGATTGTTCTCCCAGCTGATGAATTATGCCTGTCGAGTAAACAAATTTTCCTAATCTTTCTGTTCAAGCGCCATCTAC,5.87 RPM ratio (pull-down/input)
13,GATGATTGTTCTCCCAGCTGATGAATTGCATCTTTCGAGTAAACAAATTTTCCTAATCTTTCTGTTCAAGCGCCATCTAC,5.4 RPM ratio (pull-down/input)
14,GATGATTGTTCTCCCAGCTGATGAATTTTTCCGTTCGAGTAAACAAATTTTCCTAATCTTTCTGTTCAAGCGCCATCTAC,0.238 RPM ratio (pull-down/input)
15,GATGATTGTTCTCCCAGCTGATGAATTTGGGTTGTCGAGTAAACAAATTTTCCTAATCTTTCTGTTCAAGCGCCATCTAC,1.1 RPM ratio (pull-down/input)
16,GATGATTGTTCTCCCAGCTGATGAATTAGTCGAGTCGAGTAAACAAATTTTCCTAATCTTTCTGTTCAAGCGCCATCTAC,0.367 RPM ratio (pull-down/input)
17,GATGATTGTTCTCCCAGCTGATGAATTCTGTTTTTCGAGTAAACAAATTTTCCTAATCTTTCTGTTCAAGCGCCATCTAC,5.51 RPM ratio (pull-down/input)
18,GATGATTGTTCTCCCAGCTGATGAATTGTGGCATTCGAGTAAACAAATTTTCCTAATCTTTCTGTTCAAGCGCCATCTAC,6.18 RPM ratio (pull-down/input)
19,GATGATTGTTCTCCCAGCTGATGAATTACCATAATCGAGTAAACAAATTTTCCTAATCTTTCTGTTCAAGCGCCATCTAC,0.448 RPM ratio (pull-down/input)
20,GATGATTGTTCTCCCAGCTGATGAATTTCTGTTTTCGAGTAAACAAATTTTCCTAATCTTTCTGTTCAAGCGCCATCTAC,1.13 RPM ratio (pull-down/input)
